Experimental findings from PubChem BioAssay are described below.

Values joined by “and” are separate entries in the source; they are usually repeats but may differ in a detail not shown here. Identical values can stand only once.

A short description of the first assay: EMT-state selective cytotoxicity in co-culture – imaging, PC-3E GFP, TEM4-18 mCherry, primary screen (AID 1345086).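 Further: cells exposed to compound for 72 h before imaging.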 As to conditions: PC-3E GFP / TEM4-18 mCherry co-culture, imaging cell counts; measured here: epithelial PC-3E GFP cell survival; at 1 µM.
`N#Cc1cc(I)c(O)c(I)c1` returned a normalised cell number of 1.08. On to `C[C@@H]1[C@H](O)[C@@H](C)/C=C/C=C/CC/C=C/C=C/C=C/C=C/[C@H](OC2O[C@H](C)[C@@H](O)[C@H](N)[C@@H]2O)C[C@@H]2O[C@](O)(C[C@@H](O)[C@H](O)CC[C@@H](O)C[C@@H](O)C[C@@H](O)CC(=O)O[C@H]1C)C[C@H](O)[C@H]2C(=O)O` (some centres undefined), for which the normalised cell number worked out at 1.27. With `CCSCCC(N)C(=O)O` (centres undefined), the normalised cell number was found to be 1.26. Same read-out and setting: the figure for `C/C=C(\C)C(=O)O[C@H]1C[C@@H](OC(C)=O)[C@@]2(C(=O)OC)CO[C@@H]3C2[C@]12CO[C@](O)(C(=O)OC)[C@H]2[C@](C)(C12O[C@@]1(C)[C@H]1C[C@H]2OC2OC=C[C@@]21O)[C@@H]3O` (some centres undefined) is 0.89; for `Fc1ccc(N2CCNCC2)c(F)c1` it is 1.01. Still for that read-out and setting: with `CCC(C)[C@H]1O[C@]2(C=C[C@@H]1C)C[C@@H]1C[C@@H](C/C=C(\C)[C@@H](OC3C[C@H](OC)C(O[C@H]4C[C@H](OC)[C@@H](O)[C@H](C)O4)[C@H](C)O3)[C@@H](C)/C=C/C=C3\COC4[C@H](O)C(C)=C[C@@H](C(=O)O1)[C@]34O)O2` (some centres undefined) the figure was 0.88; with `CC(C)c1cc2c(c(O)c1O)[C@@]1(C(=O)O)CCCC(C)(C)C1CC2` (some centres undefined), 0.87.

The compound `O=C1CC2OCC=C3CN4CC[C@]56c7ccccc7N1C5[C@H]2[C@@H]3CC46` (some centres undefined) had a normalised cell number of 1.02.

The compound `CCCN1CCC[C@@H]2Cc3[nH]ncc3C[C@H]21` had a normalised cell number of 0.89.

The assay is the same for the next values; noted with them: PC-3E GFP / TEM4-18 mCherry co-culture, imaging cell counts; measured here: mesenchymal TEM4-18 mCherry cell survival; at 1 µM.
Take `C[C@]12CCC(=O)C=C1CCC1C2CC[C@@]2(C)C1CC[C@H]2O` (some centres undefined): the normalised cell number was determined as 1.08. With `C[C@@H]1CC[C@@]2(OC1)OC1C(O)C3C4CC[C@H]5C[C@H](O[C@@H]6O[C@H](CO)[C@H](O[C@@H]7O[C@H](CO)[C@@H](O)[C@H](O[C@@H]8OC[C@@H](O)[C@H](O)[C@H]8O)[C@H]7O[C@@H]7O[C@H](CO)[C@H](O)[C@H](O[C@@H]8O[C@H](CO)[C@@H](O)[C@H](O)[C@H]8O)[C@H]7O)[C@H](O)[C@H]6O)[C@H](O)C[C@]5(C)C4CC[C@]3(C)C1[C@@H]2C` (some centres undefined), the normalised cell number was 0.76.

With `CC[C@H](C)/C=C(C)/C=C/C1=CC2=C(Cl)C(=O)[C@](C)(OC(C)=O)C(=O)C2=CO1`, the normalised cell number is 0.96.

Turning to `C[C@]12CCC3C(CC[C@@H]4CC(=O)CC[C@]34C)C1CCC2=O` (some centres undefined), the normalised cell number amounted to 0.91. On the same count and under the same terms, the figure for `O=[N+]([O-])c1ccc(CN2CCNCC2)cc1` is 1.07; for `O=C(O)COc1ccc(O)cc1` it is 1.15; for `C[C@]12CCC3C(CC[C@H]4C[C@H](O)CC[C@]34C)C1CCC2=O` (some centres undefined) it is 0.97. As for `C[C@H]1COc2c(N3CCNCC3)c(F)cc3c(=O)c(C(=O)O)cn1c23`, the normalised cell number was determined as 1.06. Still for that read-out and setting: the figure for `CN(CCC(N)CC(=O)N[C@H]1C=CC(n2ccc(N)nc2=O)O[C@@H]1C(=O)O)C(=N)N` (some centres undefined) is 0.93; for `CCN1C[C@]2(OC(=O)c3ccccc3NC(C)=O)CCC(OC)[C@]34C1[C@@H](CC23)[C@@]1(O)CC(OC)[C@H]2CC4C1(O)[C@H]2OC` (some centres undefined) it is 0.93; for `COc1cc(O)c2c(=O)oc3cc(O)cc(C)c3c2c1` it is 1.07. The same measure, in the same setting: with `C[N+]12CC[C@@]34c5ccccc5N5C(=O)CC6OCC=C(C1)[C@@H](CC32)[C@@H]6C54` (some centres undefined) the figure was 1.01; with `CC1(C)C(=O)C=C[C@@]2(C)C1C[C@@H](O)[C@]1(C)C2CC[C@@]2(C)[C@H](c3ccoc3)OC(=O)[C@H]3O[C@]321` (some centres undefined), 0.95; with `CCC(C)C(=O)O[C@@H]1C[C@@]2(C)[C@H](c3ccoc3)OC(=O)CC23OC2(C)OC34[C@H](OC(=O)C(C)C)C3(O)[C@@H](OC(=O)C5(C)OC5C)[C@@]5(C)C[C@]3(O)[C@@](C)([C@H]5CC(=O)OC)C14O2` (some centres undefined), 1.04. Still for that read-out and setting: the figure for `CCC(C)C1C(=O)OC(C(C)C)C(=O)N(C)C(C(C)C)C(=O)OC(C(C)C)C(=O)N(C)C(C(C)C)C(=O)OC(C(C)C)C(=O)N1C` (centres undefined) is 1 and 0.58; for `C[C@@H]1CC[C@@]2(NC1)OC1CC3C4CC=C5C[C@@H](O)CC[C@]5(C)C4CC[C@]3(C)C1[C@@H]2C` (some centres undefined) it is 1.13. In turn, `NCCc1c[nH]c2ccc(O)cc12` yielded a normalised cell number of 0.96. The same measure, in the same setting: the figure for `C[C@H]1OC(O[C@H]2[C@@H](O)CC(O[C@H]3[C@@H](O)C[C@H](O[C@H]4CC[C@]5(C)C6CC[C@]7(C)[C@@H](C8=CC(=O)OC8)[C@@H](O)C[C@]7(O)[C@@H]6CC[C@@H]5C4)O[C@@H]3C)O[C@@H]2C)C[C@H](O)C1O` (some centres undefined) is 0.07.

Regarding `C[C@]12CCC3C(CC[C@H]4C[C@@H](O)CC[C@]34C)C1CCC2=O` (some centres undefined), the normalised cell number was determined as 1.19. On the same count and under the same terms, the figure for `COc1cc([C@@H]2c3cc4c(cc3[C@H](OC(C)=O)C3COC(=O)[C@@H]32)OCO4)cc(OC)c1OC` (some centres undefined) is 0.16; for `C[C@@H]1CC(Cl)CC[C@H]1C(=O)OC(C)(C)C` (some centres undefined) it is 1.12; for `C[C@]12CC[C@H](O)C[C@H]1CCC1C2CC[C@]2(C)[C@@H](C3=CC(=O)OC3)[C@@H](O)C[C@]12O` (some centres undefined) it is 0.35. Same read-out and setting: with `C/C1=C\[C@@H](C)C/C=C/[C@H]2[C@@H]3O[C@]3(C)[C@@H](C)[C@H]3[C@H](Cc4c[nH]c5ccccc45)NC(=O)[C@]32C(=O)/C=C/C(=O)[C@@H]1O` the figure was 1. On the same count and under the same terms, with `c1ccc(S[C@@H]2OC3COC(c4ccccc4)OC3[C@H]3NC32)cc1` (some centres undefined) the figure was 1.06. `COc1cc2c(cc1OC)[C@@]13CCN4CC5=CCOC6CC(=O)N2C1[C@H]6[C@H]5C[C@H]43` (some centres undefined): the normalised cell number was 1.02 and 1.23. On the same count and under the same terms, with `C[N+]12CC(C[C@H]1c1cccnc1)C2` the figure was 1.16; with `COC[C@]12CN(C=O)C3[C@@H]4[C@H](OC)C1[C@]3(C1CC3(O)C(OC)C(O)C4(OC(C)=O)C1C3OC(=O)c1ccccc1)[C@@H](OC)C[C@H]2O` (some centres undefined), 1.06; with `CC(C)[C@@H]1CC[C@](O)(CCl)[C@@H]2C(=O)OCC(C(=O)O)=C[C@H]21`, 0.96. Still for that read-out and setting: the figure for `CC1CC[C@]2(NC1)O[C@H]1CC3C4CC[C@H]5C[C@@H](O)CC[C@]5(C)C4CC[C@]3(C)[C@H]1[C@@H]2C` (some centres undefined) is 0.89.

Regarding `CC[C@H]1CN2CCC1C[C@@H]2[C@H](O)c1ccnc2ccc(OC)cc12` (some centres undefined), the normalised cell number was determined as 1.07.

As for `C[CH2][Hg+].O=C([O-])c1ccccc1[S-].[Na+]`, the normalised cell number was found to be 0.06. As for `N#Cc1cc(I)c(O)c(I)c1`, the normalised cell number stood at 1.12. On the same count and under the same terms, the figure for `C[C@@H]1[C@H](O)[C@@H](C)/C=C/C=C/CC/C=C/C=C/C=C/C=C/[C@H](OC2O[C@H](C)[C@@H](O)[C@H](N)[C@@H]2O)C[C@@H]2O[C@](O)(C[C@@H](O)[C@H](O)CC[C@@H](O)C[C@@H](O)C[C@@H](O)CC(=O)O[C@H]1C)C[C@H](O)[C@H]2C(=O)O` (some centres undefined) is 1.09; for `CCSCCC(N)C(=O)O` (centres undefined) it is 1.06. As to `C/C=C(\C)C(=O)O[C@H]1C[C@@H](OC(C)=O)[C@@]2(C(=O)OC)CO[C@@H]3C2[C@]12CO[C@](O)(C(=O)OC)[C@H]2[C@](C)(C12O[C@@]1(C)[C@H]1C[C@H]2OC2OC=C[C@@]21O)[C@@H]3O` (some centres undefined), the normalised cell number came to 1.08. Regarding `Fc1ccc(N2CCNCC2)c(F)c1`, the normalised cell number amounted to 1.04.

As for `CCC(C)[C@H]1O[C@]2(C=C[C@@H]1C)C[C@@H]1C[C@@H](C/C=C(\C)[C@@H](OC3C[C@H](OC)C(O[C@H]4C[C@H](OC)[C@@H](O)[C@H](C)O4)[C@H](C)O3)[C@@H](C)/C=C/C=C3\COC4[C@H](O)C(C)=C[C@@H](C(=O)O1)[C@]34O)O2` (some centres undefined), the normalised cell number came to 0.6. The same measure, in the same setting: with `CC(C)c1cc2c(c(O)c1O)[C@@]1(C(=O)O)CCCC(C)(C)C1CC2` (some centres undefined) the figure was 1.02; with `O=C1CC2OCC=C3CN4CC[C@]56c7ccccc7N1C5[C@H]2[C@@H]3CC46` (some centres undefined), 1.14.

In turn, `CCCN1CCC[C@@H]2Cc3[nH]ncc3C[C@H]21` registered a normalised cell number of 1.1.
